Experimental data: PubChem BioAssay (Tox21)
Inconclusive results are not listed. Entries that show only a call come without a potency. Active and inactive are the calls of the source. Calls come from the whole dose curve; as a rule, active = well fitted inhibition curve with a large enough effect in the signal ratio in the repeat runs, with a control signal flat; inconclusive = weak or mixed curves, or effect the other way; inactive = flat fitted curve, though single readings scatter; the % refers to the signal ratio.

Biological target: D(2) dopamine receptor (Homo sapiens) (UniProt P14416)
Assay: Dopamine D2 receptor (DRD2) small molecule antagonists, cell-based qHTS assay (AID 1963595)
Details: HEK293-DRD2 cAMP HTRF antagonist mode; series mostly up to 92.4 µM
Procedure, shortened: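 Cells were plated and grown for 24 h at 37 °C. Ro20-1724 (0.1 mM final) went in first, then compound for 10 min. NKH477 (200 nM) with quinpirole (12 nM) followed for 30 min at RT, then HTRF detection reagents for 1 h.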

Chain of D(2) dopamine receptor (Homo sapiens) (P14416 whole entry, looked up): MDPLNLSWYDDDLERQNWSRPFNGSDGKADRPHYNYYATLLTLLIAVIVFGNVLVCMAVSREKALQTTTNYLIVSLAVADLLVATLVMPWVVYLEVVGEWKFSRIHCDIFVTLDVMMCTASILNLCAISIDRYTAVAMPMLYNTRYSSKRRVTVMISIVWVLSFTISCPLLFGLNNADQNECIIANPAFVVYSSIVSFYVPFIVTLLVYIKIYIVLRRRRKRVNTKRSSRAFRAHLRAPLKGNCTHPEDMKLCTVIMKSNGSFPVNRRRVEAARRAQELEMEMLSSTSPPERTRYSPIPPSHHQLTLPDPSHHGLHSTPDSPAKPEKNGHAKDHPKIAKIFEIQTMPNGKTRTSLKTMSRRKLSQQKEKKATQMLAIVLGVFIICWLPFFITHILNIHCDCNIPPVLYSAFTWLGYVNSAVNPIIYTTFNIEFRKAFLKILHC

`CO[C@@H]1[C@@H](OC)[C@H](C)[C@@](O)(CC(=O)O)O[C@H]1[C@H](C)[C@H]1O[C@@]2(CC[C@@](C)([C@H]3CC[C@@](C)([C@@H]4O[C@@H]([C@H]5O[C@](C)(O)[C@H](C)C[C@@H]5C)C[C@@H]4OC4C[C@H](OC)[C@@H](OC)[C@H](C)O4)O3)O2)C[C@H](O)[C@H]1C` (some centres undefined) was tested. Which Potency did it give?
Its Potency is “inactive”.

For `O=Cc1ccc(O)c(O)c1O`, which Potency is on record?
The Potency was “inactive”.

How did the Potency turn out when `c1ccc2sc(SN3CCOCC3)nc2c1` was run?
Its Potency is “inactive”.

Which Potency does the source give for `O=C(O)Cc1ccc(Cl)cc1Cl` here?
Its Potency is “inactive”.

For `Cc1ccc([N+](=O)[O-])c(N)c1`, which Potency is on record?
Its Potency is “inactive”.

For `CCCCCCCCCC(C)C=O` (centres undefined), which Potency is on record?
The Potency was “inactive”.

How did the Potency turn out when `CCC(Cl)CCC(Cl)C(Cl)CC(Cl)C(Cl)C(Cl)CCl` (centres undefined) was run?
The Potency was “inactive”.

`CCOc1ccc(NC(C)=O)cc1N` was tested. Which Potency did it give?
Its Potency is “inactive”.

How did the Potency turn out when `OC[C@H]1O[C@@H](OCCc2ccc(O)cc2)[C@H](O)[C@@H](O)[C@@H]1O` was run?
Its Potency is “inactive”.

`CCc1ccc2c(c1)C(=O)c1ccccc1C2=O` was tested. Which Potency did it give?
Its Potency is “inactive”.

With `CC(C)c1cccc(C(C)C)c1NC(=O)NS(=O)(=O)c1cc(C(C)(C)O)co1` as the molecule, how does the Potency read?
The Potency was “inactive”.

For `CCc1oc2ccccc2c1C(=O)c1cc(I)c(O)c(I)c1`, which Potency is on record?
The Potency was “inactive”.

With `C=C[Si]1(C)O[Si](C)(C=C)O[Si](C)(C=C)O[Si](C)(C=C)O1` (centres undefined) as the molecule, how does the Potency read?
The Potency was “inactive”.

With `CC1=CCC(C(C)C)C=C1` (centres undefined) as the molecule, how does the Potency read?
The Potency was “inactive”.

Which Potency does the source give for `Oc1ccc(Cc2ccccc2)cc1` here?
Its Potency is “inactive”.

How did the Potency turn out when `Cc1cc(-c2ccc(N=Nc3cc(S(=O)(=O)O)c4ccccc4c3N)c(C)c2)ccc1N=Nc1cc(S(=O)(=O)O)c2ccccc2c1N` was run?
Its Potency is “inactive”.

`CC[C@]12CCCN3CCc4c(n(c5ccccc45)C(=O)C1)[C@@H]32` was tested. Which Potency did it give?
The Potency was “inactive”.

For `c1ccc2occc2c1`, which Potency is on record?
The Potency was “inactive”.

For `C=CCCCCCC`, which Potency is on record?
The Potency was “inactive”.

How did the Potency turn out when `COC(=O)/C=C(\C)CCC=C(C)C` was run?
The Potency was “inactive”.

With `CCN(CCC#N)c1ccc(N=Nc2c(Cl)cc([N+](=O)[O-])cc2Cl)cc1` as the molecule, how does the Potency read?
Its Potency is “inactive”.

With `N=C(N)N` as the molecule, how does the Potency read?
The Potency was “inactive”.

`NCCN1CCOCC1` was tested. Which Potency did it give?
Its Potency is “inactive”.

`O=C(c1ccccc1)c1cc(Cl)ccc1O` was tested. Which Potency did it give?
The Potency was “inactive”.

How did the Potency turn out when `O=C(O)C(=O)Cc1ccccc1` was run?
The Potency was “inactive”.

With `NCCc1cnc[nH]1` as the molecule, how does the Potency read?
The Potency was “inactive”.

`CC/C=C1/OC(=O)c2ccccc21` was tested. Which Potency did it give?
The Potency was “inactive”.

Which Potency does the source give for `O=C1c2ccccc2C(=O)c2c(Cl)cccc21` here?
The Potency was “inactive”.

For `COC(=O)CCCCCCCC(=O)OC`, which Potency is on record?
Its Potency is “inactive”.

`OCCN1CCN(CCO)CC1` was tested. Which Potency did it give?
Its Potency is “inactive”.

Which Potency does the source give for `CC/C=C\CCCCCO` here?
The Potency was “inactive”.

`O=C(NOCC1CC1)c1ccc(F)c(F)c1Nc1ccc(I)cc1Cl` was tested. Which Potency did it give?
The Potency was “inactive”.

`c1ccc(-c2nc3ccccc3[nH]2)cc1` was tested. Which Potency did it give?
Its Potency is “inactive”.

`COc1ccc(C2CNC(=O)C2)cc1OC1CCCC1` (centres undefined) was tested. Which Potency did it give?
Its Potency is “inactive”.
